Data as given in PubChem BioAssay AID720513 (Broad Institute, 2013).
The whole screen tested about 2,100 compounds, of which about 480 (23%) were called active. Roughly 5% stayed inconclusive and do not appear here.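 Rule for the calls: active = fitted curve reaches 40% activation at or below the top valid concentration, in every replicate test; inconclusive = replicate tests disagree on the call; inactive = the rest, including activity in the opposite direction.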 The list is a sample of the results. Entries with a potency or affinity are not part of this list.

Test: activators raising PGC1a acetylation in cells, dose response, cell-based, cherry-picked samples, set 6 (AID 720513);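 note: cells made to overexpress flag tagged PGC1a plus GCN5 acetyltransferase by viral infection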
Details: U2OS PGC1a acetylation AlphaLISA, overnight, 0 = neutral, -100 = inhibitor control; series mostly up to 19.5 µM

outcome, inactive:
CCc1c(C(=O)NC2CCCCC2)[nH]c(C)c1C(C)=O, CCn1c(C(=O)NC2CCC(C)CC2)cc2sccc21 (configuration not stated), CN(Cc1c(F)cccc1Cl)c1nnnn1-c1ccccc1, CN(Cc1c(F)cccc1Cl)C(=O)CNC(=O)c1sc2ccccc2c1Cl, CN(c1cc2c(c3c1ccn3C)C1CCC2C1)C1CCCCC1 (configuration not stated), CCN(CC)CCNc1nc(-c2ccc(OC)cc2)c(-c2ccc(OC)cc2)s1, CCCCNC(=O)C1CCN(Cc2ccccn2)CC1, CC1(Cc2cc(Cl)ccc2C(F)(F)F)C(=O)Nc2ccc(S(=O)(=O)NC3CCCCC3)cc21 (configuration not stated), O=S(=O)(/C(=C\c1ccc(C(F)(F)F)cc1)c1nc2ccccc2[nH]1)c1ccccc1, N#C/C(=C(/O)c1cc2ccccc2o1)c1nc2ccccc2s1, CC(=O)Nc1cc(OC(C)=O)c2nonc2c1OC(C)=O, Cc1ccccc1CSc1nnc(-c2ccco2)n1Cc1ccco1, COCC(=O)Nc1ccc2c(c1)OC[C@@H](C)N(CCc1ccccc1)C[C@H](C)[C@@H](OC)CN(C)C2=O, Cc1cccc(-n2c(=O)cc(N3CCN(c4ccc(F)cc4)CC3)[nH]c2=O)c1, CC(C)c1nnc(NC(=O)CCS(=O)(=O)c2nc(-c3cccs3)cc(C(F)(F)F)n2)s1, COC(=O)c1ccc(CSc2nc3c(cnn3-c3ccc(Cl)cc3)c(=O)[nH]2)o1, CC(=O)N1CCN(S(=O)(=O)c2cccc(C(=O)Nc3ccc4c(c3)OCO4)c2)CC1, O=C(NCc1ccc2c(c1)OCO2)C1CCN(S(=O)(=O)c2cccs2)CC1, Cc1cc(C)n(-c2nc(O)cc(=O)[nH]2)n1, C[C@H]1CN([C@@H](C)CO)C(=O)CCCn2nncc2CO[C@@H]1CN(C)C(=O)Nc1ccccc1, NS(=O)(=O)c1cccc(NC(=O)CSc2ccccn2)c1, O=C(Cc1ccc(Cl)cc1)Nc1ncccn1, CC(C)OC(=O)c1c(F)c(F)c(N2CCOCC2)c(F)c1F, Cc1noc(C)c1S(=O)(=O)N(C)C[C@H]1Oc2ccc(NC(=O)Nc3ccccc3)cc2CC(=O)N([C@H](C)CO)C[C@H]1C, O=S(=O)(c1ccc(Br)s1)N1CCN(Cc2ccc3c(c2)OCO3)CC1, CCC(CC)NC(=O)Cc1ccc(S(=O)(=O)N2CCOCC2)s1, Cc1cccnc1C(NC(=O)C1CCN(Cc2cn(C)c3ccccc23)CC1)c1ccc(Cl)cc1 (configuration not stated), Cc1c(/C(O)=C2\C(=O)C(=O)N(CCCN(C)C)C2c2ccccc2)cnn1-c1ccccc1 (configuration not stated), CC1CN(c2oc(-c3cccs3)nc2C#N)CC(C)O1 (configuration not stated), COc1ccc(C2=NOC(C(=O)Nc3cccnc3)C2)cc1 (configuration not stated), Cc1ccc(CNC(=O)c2ccc(CS(=O)(=O)c3ccccc3)o2)cc1, O=C(c1cccc(F)c1)N1CCN(C(=O)c2cc(-c3ccc(Cl)cc3Cl)on2)CC1, C[C@H](CO)N1C[C@H](C)[C@@H](CN(C)CC2CCOCC2)Oc2ncc(Br)cc2C1=O, O=c1c(Cl)c(NCCCO)cnn1-c1nc2ccccc2[nH]1, c1ccc(CNc2ncnc3nc[nH]c23)cc1, CC(=O)Nc1ccc(Oc2sc(C(=O)c3ccccc3)c(N)c2C#N)cc1, COc1ccc(Nc2ccnc3ccccc23)cc1, COc1ccc(C(=O)Sc2nncc3ccccc23)cc1, Brc1ccc2ncnc(NCc3ccccc3)c2c1, COc1ccc(NC(=O)CN(C)C(=O)CCNC(=O)c2ccccc2OC)cc1, Nc1nn(-c2ccccc2)nc1C(=O)OCc1ccccc1, N#Cc1c(-c2cccc(Br)c2)cc(-c2ccco2)[nH]c1=O, COCc1ccc(CN2CCC(n3nccc3NC(=O)c3ccc4c(c3)OCO4)CC2)o1, CSCC(=O)N1CCCC(CO)(Cc2ccccc2C)C1 (configuration not stated), CO[C@H]1CN(C)C(=O)c2cc(NS(C)(=O)=O)ccc2OC[C@H](C)N(C(=O)NC(C)C)C[C@@H]1C, Cc1ccc(NC(=O)C2C(c3ccccc3)C2(Cl)Cl)c(C)c1 (configuration not stated), Cc1ccc(Nc2nc(C)cc(C)c2C(N)=O)c(C)c1, O=C(/C=C/c1ccc(N2CCCCC2)c([N+](=O)[O-])c1)c1ccc(O)cc1, O=c1[nH]nc(-c2ccc(NCCCO)c([N+](=O)[O-])c2)c2ccccc12, CCOc1ccc2nnc(-c3ccc(Br)cc3)n2n1, CS(=O)(=O)Nc1ccc2c(c1)[C@@H]1C[C@H](CC(=O)N3CCc4ccccc4C3)O[C@@H](CO)[C@@H]1O2, Nc1ncc([N+](=O)[O-])c(N2CCCCCC2)n1, CCNC(=O)NC(=O)COc1ccccc1C#N, O=C1c2ccccc2-[n+]2ccc3c([nH]c4ccccc43)c21, Cc1[nH]c(=O)[nH]c(=O)c1S(=O)(=O)Nc1ccc(F)c(Cl)c1, CCc1ccc(NC(=O)CSc2nnc(-c3cnccn3)n2Cc2ccco2)cc1, CCn1c(SCC(=O)Nc2ccc(OC)c(OC)c2)nnc1-c1cccs1, COCC(=O)OCC(=O)Nc1cc(C(C)(C)C)nn1-c1ccccc1, CN1[C@@H]2CC(OC(=O)[C@H](CO)c3ccccc3)C[C@H]1[C@@H]1O[C@@H]12 (some centres not stated), CCOC(=O)C1CN(S(=O)(=O)c2ccc(C)cc2)c2cc(S(=O)(=O)CC)ccc2O1 (configuration not stated), CCOC(=O)C1CN(S(=O)(=O)c2ccccc2)c2cc(S(=O)(=O)CC)ccc2O1 (configuration not stated), Cc1cc2nc(/C=C/c3cccnc3)[nH]c2cc1C, COc1ccc(C2c3[nH]c4ccccc4c3C[C@H]3C(=O)N(c4ccccc4C(=O)N4CCC[C@@H]4C(=O)O)C(=O)N23)cc1 (some centres not stated), CC(=O)NC1CCN(CC(=O)Nc2nccs2)CC1, O=C(CCC1CCN(Cc2ccccc2Cl)CC1)NC1CC1, Cc1ccccc1Oc1cc(-n2ncc(Cl)c(Cl)c2=O)ncn1, O=C(Cc1ccccc1)Nc1ccc(Cl)cn1, CC(C)(C)NC(=O)Cn1nnc(-c2ccccc2NC(=O)c2ccco2)n1, Cc1noc(C)c1NC(=O)Nc1ccc2c(c1)C(=O)N([C@@H](C)CO)C[C@@H](C)[C@@H](CN(C)CC1CCCCC1)OCCCC[C@H](C)O2, COc1cc(CN2CCN(Cc3ccccc3C(F)(F)F)CC2)cc(OC)c1OC, COc1ccccc1CN1C[C@@H]2C[C@@H](c3cccc(C)n3)N3CCC[C@@]23C1=O, Cc1nc(C(C)N(C)Cc2nc(-c3ccc4c(c3)OCO4)no2)c(C)s1 (configuration not stated), C#CC(CC)(CC)NC(=O)c1ccc(Br)s1, CC(NC(=O)Nc1cccnc1)(C(F)(F)F)C(F)(F)F, CC(=O)c1cccc(NC(=O)Nc2cccnc2)c1, COc1ccccc1C#Cc1ccc2c(c1)O[C@@H](CN(C)Cc1cccnc1)[C@H](C)CN([C@H](C)CO)S2(=O)=O, OC(c1cc(C(F)(F)F)nc2c(C(F)(F)F)cccc12)C1CCCCN1 (configuration not stated), Cc1ccc(-c2cnc3c(c2)C(=O)N([C@H](C)CO)C[C@H](C)[C@@H](CN(C)C)O3)cc1, C[C@@H](C(=O)Nc1cc(C(F)(F)F)ccc1N1CCOCC1)N1C(=O)C2CC=CCC2C1=O (some centres not stated), C[C@@H]1CCCCO[C@H](CN(C)Cc2ccc(Cl)c(Cl)c2)[C@H](C)CN([C@@H](C)CO)C(=O)c2cc(NC(=O)Nc3ccc(F)cc3)ccc2O1, CCCCn1c(SCC(=O)NCc2ccc3c(c2)OCO3)nnc1C(CC)N(C)C (configuration not stated), COc1cc2cc(C)c3nnc(SCC(=O)Nc4cc(C)on4)n3c2cc1OC, Cc1nc2ccccn2c1C(=O)/C=C/c1ccc(F)cc1, CN(C)C(=O)c1ccc(-c2ccc([C@H]3[C@H]4CN(C(=O)CC5CC5)CC(=O)N4[C@H]3CO)cc2)cc1, O=C(O)c1ccc2c(c1)OCCCO2, O=C(CCN1CCc2ccccc2C(c2ccccc2)C1)c1ccc2c(c1)OCCO2 (configuration not stated), CCC(C)NC(=O)c1ccc2c(SCC(=O)O)c3c(nc2c1)CCCC3 (configuration not stated), COc1cccc(C(=O)CSc2nnc(CNS(=O)(=O)c3ccc(C)cc3)n2C)c1, C[C@@H]1CN([C@@H](C)CO)C(=O)c2cc(NC(=O)CCCN(C)C)ccc2O[C@@H](C)CCCCO[C@@H]1CN(C)Cc1ccc(C(F)(F)F)cc1, CC1=CC=CC2=NC(=O)CC(C)(C(=O)N(CC(=O)NC3CCCC3)c3ccccc3C)N12 (configuration not stated), Cn1c(=O)cc(OCCCC(=O)NC2CCCC2)c2ccccc21, c1nc(NC2CCCCCC2)c2[nH]cnc2n1, CCOc1cc(C)c(S(=O)(=O)N2CCCC2)cc1C, O=C(Nc1cccc(F)c1)C1CCN(S(=O)(=O)c2cccc3nonc23)CC1, CCOc1ccc(S(N)(=O)=O)cc1-c1nc2c(C(C)(C)C)nn(C)c2c(=O)[nH]1, O=C(CC1CC1)N[C@@H]1CC[C@@H](CCNS(=O)(=O)c2ccc(Cl)cc2)O[C@@H]1CO, O=C(NCc1ccco1)c1ccc(Cn2c(=O)c3ccccc3n(Cc3ccc(Cl)cc3)c2=O)cc1, Cc1cccn2c(=O)c3cc(C(=O)NCc4ccco4)c(=N)n(CCc4ccccc4)c3nc12, COc1cccc(C(=O)NCCS(=O)(=O)N2CCN(C(=O)c3ccco3)CC2)c1, COc1ccc(CCNC(=O)c2ccc(Cl)cc2)cc1, COc1ccc(S(=O)(=O)NCCC(=O)NCc2ccc(F)cc2)cc1, Cc1ccc(S(=O)(=O)N2CCCC(C(=O)NCCC3=CCCCC3)C2)cc1 (configuration not stated)
